Assay outcomes deposited in PubChem by several laboratories.
Compounds with a hit are over-represented: about 4% of the library has one in this group of screens.
Anthrax LF prot: anthrax lethal factor protease inhibition. P15917. multiplex microsphere protease cleavage assay, LF. inhibition, % at 10 µM. 360,000 compounds, 0.12% hits; note: plate controls were buffer without enzyme for full effect and enzyme alone for no effect
Target sequence (P15917 whole entry, looked up): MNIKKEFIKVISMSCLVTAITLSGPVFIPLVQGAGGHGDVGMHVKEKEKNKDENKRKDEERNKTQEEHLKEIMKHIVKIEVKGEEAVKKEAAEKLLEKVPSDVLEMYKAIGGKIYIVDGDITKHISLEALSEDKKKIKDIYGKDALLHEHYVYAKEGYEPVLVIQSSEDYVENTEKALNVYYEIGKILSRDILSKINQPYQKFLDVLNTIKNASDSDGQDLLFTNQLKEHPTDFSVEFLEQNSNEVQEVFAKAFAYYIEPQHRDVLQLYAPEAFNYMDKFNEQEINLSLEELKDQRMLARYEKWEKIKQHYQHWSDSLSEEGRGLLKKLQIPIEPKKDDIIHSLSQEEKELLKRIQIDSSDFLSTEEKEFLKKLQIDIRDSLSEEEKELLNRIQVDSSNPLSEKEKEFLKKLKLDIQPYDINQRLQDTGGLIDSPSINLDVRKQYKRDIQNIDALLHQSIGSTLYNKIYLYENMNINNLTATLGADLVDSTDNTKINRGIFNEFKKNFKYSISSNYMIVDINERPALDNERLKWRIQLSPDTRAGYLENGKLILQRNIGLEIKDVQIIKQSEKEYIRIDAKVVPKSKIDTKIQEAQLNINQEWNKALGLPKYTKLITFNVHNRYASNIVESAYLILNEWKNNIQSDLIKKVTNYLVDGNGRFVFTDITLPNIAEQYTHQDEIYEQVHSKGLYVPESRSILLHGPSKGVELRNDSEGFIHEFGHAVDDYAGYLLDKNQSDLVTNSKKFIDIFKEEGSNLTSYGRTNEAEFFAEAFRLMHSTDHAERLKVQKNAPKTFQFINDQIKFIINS
BoNT-F LC inh: blocks Botulinum neurotoxin F light chain protease | Multiplex microsphere protease cleavage assay, flow cytometry | inhibition, % at 10 µM | 360,000 compounds, 0.22% hits; in the data active = inhibition above about 35%, passing the limit was not always enough; inconclusive = no clear call, values can overlap the other calls; note: plate controls were buffer without enzyme for full effect and enzyme alone for no effect
DUSP3 inh: DUSP3 (human) phosphatase inhibition; 290,000 compounds, 0.52% hits; P51452; recombinant VHR phosphatase, pNPP absorbance; inhibition, % at 13.3 µM; in the data active = inhibition above about 50%
BoNT A protease: blocks Botulinum neurotoxin A light chain protease; multiplex microsphere protease substrate cleavage, flow cytometry; inhibition, % at 10 µM; 360,000 compounds, 0.17% hits; AID 588499; note: plate controls were buffer without enzyme for full effect and enzyme alone for no effect
MazEF act: MazEF (E. coli) toxin RNase activation. 350,000 compounds, 0.32% hits. P0AE70. FAM/BHQ RNA-DNA oligo cleavage fluorescence, 5 h. activation, % at 20 µM; in the data active = activation above about 50%
Bead autofluor: counter-screen for toxin protease inhibitors: compound fluorescence; compound autofluorescence counterscreen, microsphere flow cytometry; active compounds read high; fluorescence intensity (no concentration beside the values); 360,000 compounds, 3.1% hits; in the data active = fluorescence intensity above about 16000; inconclusive = no clear call, values can overlap the other calls
Active calls of the source: *. Cut-off read from the data, not from the text of the source, unless noted: active = inhibition above about 30%; inconclusive = no clear call, values can overlap the other calls; inactive = below that.

How did Cc1cc(C)cc(OCC(O)CN2CC(C)OC(C)C2)c1 (centres undefined) do in these assays?
Anthrax LF prot: -7.5; BoNT-F LC inh: inconclusive; DUSP3 inh: 5.2; BoNT A protease: 0.2; MazEF act: 8.7; Bead autofluor: 3034

Results for Cc1cccc(NC(=O)/C(C#N)=C\c2cccnc2)c1 ?
Anthrax LF prot: -0.5; BoNT-F LC inh: -1.6; DUSP3 inh: -7.7; BoNT A protease: -1.8; MazEF act: -33.2; Bead autofluor: 17179*

How did CCOC(=O)c1[nH]c2ccccc2c1NC(=O)c1ccc(S(=O)(=O)N2CCCCC2)cc1 do in these assays?
Anthrax LF prot: -4.1; BoNT-F LC inh: 5.5; DUSP3 inh: 0.2; BoNT A protease: -0.5; MazEF act: 5.4; Bead autofluor: 4163

Results for NC(=O)NC(CC(=O)NCCc1ccccn1)c1ccccc1Cl (centres undefined) ?
Anthrax LF prot: -0.8; BoNT-F LC inh: 3.0; DUSP3 inh: 53.3*; BoNT A protease: -0.9; MazEF act: -0.6; Bead autofluor: 6118

Results for CCC(C)C(N)C1=NC(C(=O)N[C@@H](CC(C)C)C(=O)N[C@H](CCC(=O)O)C(=O)N[C@H](C(=O)N[C@H]2CCCCNC(=O)[C@H](CC(N)=O)NC(=O)[C@@H](CC(=O)O)NC(=O)[C@H](Cc3cnc[nH]3)NC(=O)[C@@H](Cc3ccccc3)NC(=O)[C@H]([C@@H](C)CC)NC(=O)[C@@H](CCCN)NC2=O)[C@@H](C)CC)CS1 (some centres undefined) ?
Anthrax LF prot: 11.9; BoNT-F LC inh: -7.2; BoNT A protease: -0.8; MazEF act: 386.6*; Bead autofluor: 5790

What do the screens show for `COc1ccc(OCCSc2nc(N)cc(N)n2)cc1`?
Anthrax LF prot: 1.7; BoNT-F LC inh: 3.8; DUSP3 inh: 7.8; BoNT A protease: -0.1; MazEF act: -30.2; Bead autofluor: 4994

What do the screens show for `COc1cc(OC)cc(C(=O)N2CCN(C(=O)c3cccs3)CC2)c1`?
Anthrax LF prot: 0.1; BoNT-F LC inh: -16.7; DUSP3 inh: 57.6*; BoNT A protease: -3.1; MazEF act: 11.1; Bead autofluor: 4577

What do the screens show for `CC(C)(C)n1nnnc1CN(Cc1ccco1)Cc1cc2cc3c(cc2[nH]c1=O)OCO3`?
Anthrax LF prot: -1.1; BoNT-F LC inh: -9.5; DUSP3 inh: 11.9; BoNT A protease: 0.0; MazEF act: 7.3; Bead autofluor: 2202

How did COc1ccc(OC)c(C(C)NC(C)=O)c1 (centres undefined) do in these assays?
Anthrax LF prot: -3.4; BoNT-F LC inh: -5.3; DUSP3 inh: 27.9; BoNT A protease: -4.5; MazEF act: 1.2; Bead autofluor: 18227*

Results for CCCCCOc1ccc(C(=O)CCN2CCOCC2)cc1 ?
Anthrax LF prot: -0.8; BoNT-F LC inh: -5.1; DUSP3 inh: 7.4; BoNT A protease: 1.5; MazEF act: -6.3; Bead autofluor: 3418

How did c1ccc(CNc2ncnc3c2oc2ccccc23)nc1 do in these assays?
Anthrax LF prot: -3.6; BoNT-F LC inh: -0.9; DUSP3 inh: 34.5; BoNT A protease: inconclusive; MazEF act: 0.0; Bead autofluor: 22122*

How did Cc1cc(NC(=O)c2cc(S(=O)(=O)N3CCCCC3)ccc2C)no1 do in these assays?
Anthrax LF prot: 6.4; BoNT-F LC inh: 7.2; BoNT A protease: 0.0; MazEF act: -1.2; Bead autofluor: 3938

Results for Cc1snc(SCC(=O)N/N=C(\N)COc2cccc(C(F)(F)F)c2)c1C#N ?
Anthrax LF prot: 1.0; BoNT-F LC inh: -1.1; DUSP3 inh: 2.5; BoNT A protease: inconclusive; MazEF act: 18.7; Bead autofluor: 20365*

Results for COc1cc2c(cc1OC)/C(=C/C(=O)c1ccc([N+](=O)[O-])c(C)c1)NCC2 ?
Anthrax LF prot: -6.8; BoNT-F LC inh: -38.3; DUSP3 inh: 8.6; BoNT A protease: 2.0; MazEF act: 74.0*; Bead autofluor: 4360

Results for CCn1c(=O)cc(OCC(=O)Nc2ccc(C)cn2)c2ccccc21 ?
Anthrax LF prot: 0.2; BoNT-F LC inh: 1.7; DUSP3 inh: 18.9; BoNT A protease: 0.5; MazEF act: 0.0; Bead autofluor: 19603*

Results for CC[C@@H](C)[C@H](NC(=O)Cc1c(C)c2c(cc(C)c3c(C)c(C)oc32)oc1=O)C(=O)O ?
Anthrax LF prot: -10.7; BoNT-F LC inh: 37.5*; DUSP3 inh: 8.6; BoNT A protease: 2.2; MazEF act: 9.0; Bead autofluor: 3639

What do the screens show for `CCCCCCC(C)OC(=O)c1ccccc1C(=O)O` (centres undefined)?
Anthrax LF prot: 12.3; BoNT-F LC inh: 34.7*; DUSP3 inh: 8.8; BoNT A protease: 0.7; MazEF act: 3.6; Bead autofluor: 3516

What do the screens show for `CCN(CC)S(=O)(=O)c1cccc(NC(=O)C(=O)c2c(-c3ccccc3)cc3ccccn23)c1`?
Anthrax LF prot: -7.9; BoNT-F LC inh: -12.2; DUSP3 inh: -8.1; BoNT A protease: -1.3; MazEF act: -1.6; Bead autofluor: 9940

What do the screens show for `c1ccc(-c2nnc3sc(CN4CCC5(CC4)OCCO5)cn23)cc1`?
Anthrax LF prot: 0.4; BoNT-F LC inh: -0.6; DUSP3 inh: 7.2; BoNT A protease: -1.1; MazEF act: 5.0; Bead autofluor: 20544*

What do the screens show for `Cc1cccn2cc(COc3cccc([N+](=O)[O-])c3)nc12`?
Anthrax LF prot: -1.0; BoNT-F LC inh: 9.2; DUSP3 inh: 25.1; BoNT A protease: 0.3; MazEF act: 2.5; Bead autofluor: 4478

How did Cc1ccc(S(=O)(=O)N2CCC(C(=O)N3CCC[C@H]3C(=O)NCc3ccco3)CC2)cc1 do in these assays?
Anthrax LF prot: -1.7; BoNT-F LC inh: -0.1; DUSP3 inh: 10.4; BoNT A protease: -0.9; MazEF act: -15.6; Bead autofluor: 16928*

What do the screens show for `COC(=O)c1sccc1NC(=O)c1cc(-c2cc(C)ccc2C)nc2ccccc12`?
Anthrax LF prot: -2.8; BoNT-F LC inh: 1.9; DUSP3 inh: 31.6; BoNT A protease: 2.9; MazEF act: -6.6; Bead autofluor: 21965*

What do the screens show for `O=C(NC1CCCCC1)c1cc(S(=O)(=O)N2CCCCC2)ccc1N1CCOCC1`?
Anthrax LF prot: -1.3; BoNT-F LC inh: 7.9; BoNT A protease: 3.7; MazEF act: -0.6; Bead autofluor: 6203

Results for C=CCn1c2[n+](c3ccccc3c1=O)CCCCC2 ?
Anthrax LF prot: 6.8; BoNT-F LC inh: -1.7; DUSP3 inh: 7.7; BoNT A protease: -0.2; MazEF act: 3.8; Bead autofluor: 3262

Results for CC(Oc1ccc(C(C)(C)C)cc1)C(=O)NCC(c1ccco1)N1CCCC1 (centres undefined) ?
Anthrax LF prot: 0.1; BoNT-F LC inh: 0.4; BoNT A protease: 2.4; MazEF act: 4.9; Bead autofluor: 6984

What do the screens show for `Cn1c(/C(C#N)=C(\O)c2ccc(Br)s2)nc2ccccc21`?
Anthrax LF prot: -0.3; BoNT-F LC inh: 2.1; DUSP3 inh: -7.2; BoNT A protease: 1.7; MazEF act: 10.5; Bead autofluor: 5363

Results for Cc1cc(S(=O)(=O)NCc2ccc(S(N)(=O)=O)cc2)c(C)s1 ?
Anthrax LF prot: -2.0; BoNT-F LC inh: -1.8; DUSP3 inh: 22.1; BoNT A protease: 2.6; MazEF act: 8.3; Bead autofluor: 21825*

What do the screens show for `CC(C)(C)NC(=O)CN(Cc1cccs1)C(=O)CN1C(=O)C(=O)c2ccccc21`?
Anthrax LF prot: -3.6; BoNT-F LC inh: 5.1; DUSP3 inh: 16.3; BoNT A protease: 0.5; MazEF act: -4.3; Bead autofluor: 3311
